esBAF inh = Bmi1 luciferase reporter increase in mESCs, primary screen, esBAF inhibitor project, mouse ES cells, Bmi1 luciferase knock-in, single point | 24 h; 100% = twice the neutral-well signal | reporter increase, % at 12.5 µM | 2% of 350,000 active; in the data active = activation above about 40%; inconclusive = no clear call, values can overlap the other calls;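 also: a rise in the Bmi1 reporter signal indicates esBAF inhibition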
SMARCA2 act = SMARCA2 (BRM) function activators, primary screen, cell-based, luminescence, high throughput; MG213 cells, MMTV-luciferase reporter, dexamethasone, overnight; activation, % at 9.1 µM; 1% of 370,000 active; AID 652017, 2013; in the data active = activation above about 7.8%
Gli-Sufu block = Gli-Sufu pathway antagonists, primary screen, luciferase luminescence, Sufu-KO-LIGHT cells, uHTS. Sufu-KO-LIGHT fibroblasts, Gli luciferase reporter luminescence. inhibition, % at 5 µM. 0.74% of 340,000 active;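 active = inhibition above about 55%, limit read from the data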
697 NFkB inh = inhibitors of PMA/ionomycin-induced NF-kB reporter, 697 cells, primary screen, B-cell NF-kB inhibitor project, cell-based, luminescence, uHTS; 697 B-cell NF-kB luciferase reporter, 16 h; inhibition, % at 4 µM; 0.33% of 330,000 active; AID 435022, 2010; in the data active = inhibition above about 35%
Jurkat NFkB inh = inhibitors of induced NF-kB luciferase reporter, primary screen, TCR NF-kB activation inhibitor project, cell-based, luminescence, uHTS | Jurkat, PMA/ionomycin-induced NF-kB luciferase reporter | inhibition, % at 4 µM | 0.53% of 330,000 active | AID 435003, 2010; in the data active = inhibition above about 50%
SMARCA2 act conf = SMARCA2 (BRM) function activators, confirmation, cell-based, luminescence, triplicate | shares compounds with SMARCA2 act | activation, % at 9.1 µM | MG213 cells, MMTV-luciferase with dexamethasone, overnight; MG213 cells expressing E1A, Rb sequestered; DMSO wells 0%, reference activator 100% | AID 652260, 2013 | 30% of 3,500 active;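 active = activation above its plate's cutoff, the mean activation of tested wells plus 3 SD, cut at about 7.9% in these data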
GAL4-VP16 Luc = GAL4-VP16 luciferase reporter activation, counter-screen for SMARCA2 (BRM) activator project, cell-based, pG5luc, luminescence, high throughput | shares compounds with SMARCA2 act | HEK293 GAL4-VP16 pG5luc reporter; scaled: DMSO wells 0%, SAHA wells 100% | activation, % at 9.1 µM | 41% of 3,500 active;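 active = activation above the solvent-only control well mean plus 3 SD, averaged across control plates, cut at about 5.2% in these data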
Numbers stand for hits; – = inactive; ? = inconclusive; · = not tested or not shown. Most compounds without a hit are left out; they make up all but 3.3% or so of the library.

SMILES | esBAF inh | SMARCA2 act | Gli-Sufu block | 697 NFkB inh | Jurkat NFkB inh | SMARCA2 act conf | GAL4-VP16 Luc
C[C@@H]1CN([C@H](C)CO)C(=O)c2cc(C#Cc3cccnc3)cnc2O[C@@H]1CN(C)C(=O)CC1CC1 | – | · | · | · | · | · | ·
C/C(CC(=O)Nc1ccc(Cl)cc1C(F)(F)F)=N\NC(=O)c1cccs1 | – | 10.0 | – | – | – | – | –
CCOc1ccc(N=C(/C(C(=O)C(=O)N2CCOCC2)=C(\O)c2ccccc2)c2ccccc2)cc1 | 68 | 9.2 | – | – | – | – | 6.1
CCCCn1c(N)c(N(C)C(=O)c2cc3c(s2)CCCCC3)c(=O)[nH]c1=O | – | 8.5 | – | – | – | – | –
COc1cc(/C=N/Nc2ccccc2)ccc1OC(=O)c1cccs1 | · | 9.7 | – | · | · | – | –
FC(F)Sc1ccc(-n2cc(-c3ccc(Cl)cc3)[n+]3c2CCC3)cc1 | · | – | – | – | – | · | ·
C/C(=N\N=c1/sc2ccccc2n1C)c1ccccn1 | ? | 8.1 | – | – | – | – | 7.5
COc1ccccc1-n1cc(-c2ccccc2)c2c(=S)nc[nH]c21 | – | 8.4 | – | – | – | – | –
CC(=O)N(C)C[C@@H]1Oc2ncc(C#Cc3ccc(F)cc3)cc2C(=O)N([C@H](C)CO)C[C@H]1C | – | · | · | · | · | · | ·
Cc1ccc(C2=NCN(c3ccc(C(=O)O)cc3)C(=S)N2)cc1 | · | · | · | – | – | · | ·
CCN(CC)C(=O)CCc1nnc(Cc2cccc(C(F)(F)F)c2)o1 | · | 16 | – | – | – | – | 9.2
COC(=O)CSc1nc2cc3c(cc2cc1C)OCCO3 | – | – | – | – | – | · | ·
N#CCCN(CCCN1CCOCC1)CN1C(=O)c2ccccc2C1=O | – | 8.1 | · | · | · | – | –
COc1ccc(C2=NOC(C(=O)Nc3cc(Br)ccc3O)C2)cc1OC (configuration not stated) | – | 8.6 | – | – | – | – | –
O=C(Oc1ccccc1Cl)c1ccc(-n2cncn2)nc1 | – | 8.2 | – | – | – | – | –
O=C(Nc1nc(-c2nc3ccccc3s2)cs1)c1ccco1 | 52 | 12 | – | – | – | 9.5 | 8.3
COc1ccc2[nH]c(=O)c(-c3nnn(-c4ccc(F)cc4)n3)cc2c1 | – | – | – | – | – | · | ·
COc1ccc(Cc2c(-c3cccc(Br)c3)nc3ccc(Br)cn23)c(C)c1 | – | – | · | · | · | · | ·
NC(=O)c1ccc(-c2ncc(-c3ccccc3)o2)cc1 | – | 18 | – | – | – | 17 | 11
Cc1ccc(S(=O)(=O)N(C)C[C@H]2OCCCC[C@H](C)Oc3ccc(NS(=O)(=O)c4c(C)noc4C)cc3C(=O)N([C@@H](C)CO)C[C@H]2C)cc1 | – | · | · | · | · | · | ·
O=c1c(Br)c(N2CCCCC2)cnn1-c1ccccc1 | · | 8.7 | – | – | – | 9.8 | 9.0
C[C@H](CO)N1C[C@H](C)[C@H](CN(C)C(=O)Nc2cccc3ccccc23)OCCCC[C@H](C)Oc2ccc(NS(=O)(=O)c3cccs3)cc2C1=O | – | · | · | · | · | · | ·
COc1ccc(-c2ccc([C@@H]3[C@@H](C#N)N(C(=O)NC4CCCCC4)[C@H]3CO)cc2)cc1 | – | · | · | · | · | · | ·
Clc1cccc(N/N=C/c2ccc(N3CCOCC3)cc2)c1 | – | – | – | – | – | · | ·
COc1ccc(CNc2nc3ccccc3n2C)c(OC)c1 | · | 8.0 | – | – | – | 10.3 | 10.3
SMILES | esBAF inh | SMARCA2 act | Gli-Sufu block | 697 NFkB inh | Jurkat NFkB inh | SMARCA2 act conf | GAL4-VP16 Luc
Cc1ccc(N/N=C(\C#N)C(=N)N2CCOCC2)cc1 | · | – | – | – | – | · | ·
O=C1c2ccccc2-c2c1c1ccccc1c(=O)n2CCO | · | 16 | – | · | · | 14 | 7.7
O=C1CC2(CCCCC2)CC(=O)N1CCc1ccccc1 | – | 8.0 | – | · | · | – | –
C[C@@H]1CCCCO[C@@H](CN(C)S(=O)(=O)c2ccccc2)[C@H](C)CN([C@H](C)CO)C(=O)c2cc(NC(=O)Cc3ccccc3)ccc2O1 | – | · | · | · | · | · | ·
CCCCCOc1ccc(/C(C)=N/NC2=NCCN2)cc1 | – | – | – | – | – | · | ·
CC(=O)c1sc(NC(=O)CCS(=O)(=O)c2ccccc2)nc1C | · | 11 | – | – | – | 7.8 | –
CN(C)/N=C/C=C1\CCC/C(=C/c2cccs2)C1=O | – | 8.3 | – | – | – | – | 5.3
C[C@H]1CN([C@@H](C)CO)C(=O)Cc2cc(NC(=O)CCC(F)(F)F)ccc2O[C@H]1CN(C)Cc1ccc(C(=O)O)cc1 | – | · | · | · | · | · | ·
NC(=O)CSc1nnc(-c2ccccn2)n1Cc1ccco1 | – | – | – | – | – | · | ·
CC(=O)Nc1ccc(NC2=C/C(=N/S(=O)(=O)c3cccs3)c3ccccc3C2=O)cc1 | · | – | – | – | – | · | ·
O=C(Nc1ccc(N2CCOCC2)cc1)c1cccc(S(=O)(=O)N2CCCCC2)c1 | – | – | – | – | – | · | ·
Cc1ccc(NS(=O)(=O)c2c(C)nc3sccn3c2=O)cc1C | – | 9.6 | – | – | – | – | –
CO[C@H]1CN(C)C(=O)c2ccc(NS(C)(=O)=O)cc2OC[C@@H](C)N(CC2CCCCC2)C[C@@H]1C | – | · | · | · | · | · | ·
C/C(CC(=O)Nc1ccccc1C(F)(F)F)=N\NC(=O)c1cnccn1 | – | – | – | – | – | · | ·
O=C(Nc1ccc(S(=O)(=O)N2CCCC2)cc1)c1ccc(CN2CCOCC2)cc1 | – | – | – | – | – | · | ·
Cc1ccc(NC(=O)c2cc(C)on2)cc1 | – | 8.7 | – | – | – | – | 18
CCOc1ccc(OCc2ccc(C(=O)N3CCc4ccccc4C3)o2)cc1 | – | 13 | – | – | – | – | –
CNC[C@@H]1OCCCC[C@@H](C)Oc2ccc(NC(=O)Nc3ccccc3)cc2C(=O)N([C@@H](C)CO)C[C@H]1C | – | · | · | · | · | · | ·
C[C@H](CO)N1C[C@H](C)[C@@H](CN(C)S(=O)(=O)c2cn(C)cn2)OCCCC[C@H](C)Oc2ccc(NC(=O)CCC(F)(F)F)cc2C1=O | – | · | · | · | · | · | ·
CC1CCc2c(sc3ncn(Cc4ccc(C(=O)O)cc4)c(=O)c23)C1 (configuration not stated) | – | – | – | – | – | · | ·
